Source: the supplement of paper PMC13380429

System: Vero E6 infected with SARS-CoV-2
Experiment: inhibition of SARS-CoV-2 cytopathic effect; higher = more antiviral protection, active = above 15
Settings: 48 h

Measured: inhibition of SARS-CoV-2 cytopathic effect

Cc1cc2c(s1)Nc1ccccc1N=C2N1CCN(C)CC1 [olanzapine]
inactive: 1 nM -1.67% | 8.33 nM -2.18% | 100 nM -0.41% | 833.33 nM 8.51% | 10000 nM 1.41%

CCN(CC)Cc1ccc2cc(COC(=O)Nc3ccc(C(=O)NO)cc3)ccc2c1 [givinostat]
inactive: 1 nM -2.85% | 8.33 nM -0.88% | 100 nM -5.68% | 833.33 nM -19.8% | 10000 nM -29.6%

CC1=NN(c2ccc(C)c(C)c2)C(=O)/C1=N\Nc1cccc(-c2cccc(C(=O)O)c2)c1O [eltrombopag]
inactive: 1 nM 2.51% | 8.33 nM 2.25% | 100 nM 2.06% | 833.33 nM 0.59% | 10000 nM 0.99%

NCc1c[nH]c(=S)n1[C@H]1CCc2c(F)cc(F)cc2C1 [nepicastat]
inactive: 1 nM -0.64% | 8.33 nM 1.63% | 100 nM 2.16% | 833.33 nM 0.6% | 10000 nM -0.04%

COc1ccc(F)c(F)c1C(=O)c1cnc(NC2CCN(S(C)(=O)=O)CC2)nc1N
inactive: 1 nM -1.93% | 8.33 nM -3.14% | 100 nM -5.01% | 833.33 nM 6.41% | 10000 nM -11.5%

Cc1ccc(/C(=C\CN2CCCC2)c2cccc(/C=C/C(=O)O)n2)cc1 [acrivastine]
inactive: 1 nM 0.5% | 8.33 nM -0.13% | 100 nM 0.75% | 833.33 nM 6.14% | 10000 nM 1.35%

C[C@@H](NC(=O)c1ncnc(N)c1Cl)c1ncc(C(=O)Nc2cc(C(F)(F)F)c(Cl)cn2)s1
inactive: 1 nM -0.01% | 8.33 nM 6.23% | 100 nM 4.35% | 833.33 nM 4.42% | 10000 nM -1.31%

COc1cc(-c2ccc(=O)[nH]n2)ccc1OC(F)F [zardaverine]
inactive: 1 nM 0.13% | 8.33 nM 1.54% | 100 nM 0.67% | 833.33 nM 0.7% | 10000 nM 2.13%

CCOP(=S)(OCC)Oc1ccc2c(C)c(Cl)c(=O)oc2c1 [coumophos]
inactive: 1 nM -3.33% | 8.33 nM 0.82% | 100 nM 0.18% | 833.33 nM -2.21% | 10000 nM -0.05%

Cc1ccc(/N=C/N(C)/C=N/c2ccc(C)cc2C)c(C)c1 [amitraz]
inactive: 1 nM -1.29% | 8.33 nM -0.98% | 100 nM -1.78% | 833.33 nM -1.85% | 10000 nM 0.1%

CNCC[C@H](Oc1cccc2ccccc12)c1cccs1 [duloxetine]
inactive: 1 nM -2.53% | 8.33 nM -0.71% | 100 nM 0.92% | 833.33 nM -2.04% | 10000 nM -6.87%

CC1(C)NC(=O)N(c2ccc([N+](=O)[O-])c(C(F)(F)F)c2)C1=O [nilutamide]
inactive: 1 nM 3.3% | 8.33 nM 1.17% | 100 nM 0.03% | 833.33 nM -2.17% | 10000 nM 1.01%

CC[N+](C)(CC)CCC[n+]1c(-c2ccccc2)c2cc(N)ccc2c2ccc(N)cc21 [propidium-iodide]
inactive: 1 nM -1.36% | 8.33 nM -0.29% | 100 nM 3.2% | 833.33 nM 2.34% | 10000 nM 2.62%

COc1ccc(C2CNC(=O)NC2)cc1O[C@H]1C[C@@H]2CC[C@H]1C2 [atizoram]
inactive: 1 nM -0.64% | 8.33 nM 1.37% | 100 nM -0.71% | 833.33 nM -0.02% | 10000 nM -1.24%

CC(C)(C)NCC(O)c1ccccc1Cl (stereo not given) [tulobuterol]
inactive: 1 nM 2.01% | 8.33 nM 1.33% | 100 nM -0.63% | 833.33 nM -10.6% | 10000 nM 2%

Oc1cc2c(cc1O)C(c1ccccc1)CNCC2 (stereo not given)
inactive: 1 nM 3.06% | 8.33 nM 1.73% | 100 nM 1.53% | 833.33 nM 1.32% | 10000 nM 0.48%

CN1C(=O)C[C@@H](C(=O)N[C@@H](Cc2c[nH]cn2)C(=O)N2CCC[C@H]2C(N)=O)NC1=O [taltirelin]
inactive: 1 nM 1.73% | 8.33 nM 3.69% | 100 nM 3% | 833.33 nM 3.21% | 10000 nM 4.65%

CNCCCCOc1ccccc1Cc1ccccc1 [bifemelane]
inactive: 1 nM -0.64% | 8.33 nM 0.99% | 100 nM 1.41% | 833.33 nM -0.82% | 10000 nM -1.85%

CS(=O)(=O)OCCCCOS(C)(=O)=O [busulfan]
inactive: 1 nM -2.94% | 8.33 nM -4.62% | 100 nM -3.55% | 833.33 nM -3.78% | 10000 nM -4.14%
